From PubChem BioAssay
GPR151 activ: human GPR151 activation; Q8TDV0; PathHunter beta-arrestin GPR151 cells, luminescence; activation, % at 11.2 µM; 1% of 650,000 active; AID 1508602; in the data active = activation above about 4.9%
TEAD-YAP inh: TEAD-YAP interaction inhibition; AID 1259422; inhibition, % at 9.12 µM; 1.4% of 640,000 active; HEK-TIYL cells, TEAD-Gal4/YAP UAS-luciferase luminescence; in the data active = inhibition above about 32%
MITF inh: blocks human microphthalmia-associated transcription factor; 0.91% of 650,000 active; AlphaScreen MITF homodimerization, bead proximity signal; O75030; inhibition, % at 2.6 µM; in the data active = inhibition above about 50%
FBW7 act: human FBW7 E3 ligase activation, primary screen. Q969H0. normalized activity (activation), % at 26.1 µM. 0.13% of 650,000 active. AlphaScreen FBW7–phospho-cyclin E peptide binding, activator screen; in the data active = normalized activity above about 1.9%;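 also: purified mutant Fbw7 with reduced substrate affinity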
Target sequence (Q969H0 whole entry, looked up): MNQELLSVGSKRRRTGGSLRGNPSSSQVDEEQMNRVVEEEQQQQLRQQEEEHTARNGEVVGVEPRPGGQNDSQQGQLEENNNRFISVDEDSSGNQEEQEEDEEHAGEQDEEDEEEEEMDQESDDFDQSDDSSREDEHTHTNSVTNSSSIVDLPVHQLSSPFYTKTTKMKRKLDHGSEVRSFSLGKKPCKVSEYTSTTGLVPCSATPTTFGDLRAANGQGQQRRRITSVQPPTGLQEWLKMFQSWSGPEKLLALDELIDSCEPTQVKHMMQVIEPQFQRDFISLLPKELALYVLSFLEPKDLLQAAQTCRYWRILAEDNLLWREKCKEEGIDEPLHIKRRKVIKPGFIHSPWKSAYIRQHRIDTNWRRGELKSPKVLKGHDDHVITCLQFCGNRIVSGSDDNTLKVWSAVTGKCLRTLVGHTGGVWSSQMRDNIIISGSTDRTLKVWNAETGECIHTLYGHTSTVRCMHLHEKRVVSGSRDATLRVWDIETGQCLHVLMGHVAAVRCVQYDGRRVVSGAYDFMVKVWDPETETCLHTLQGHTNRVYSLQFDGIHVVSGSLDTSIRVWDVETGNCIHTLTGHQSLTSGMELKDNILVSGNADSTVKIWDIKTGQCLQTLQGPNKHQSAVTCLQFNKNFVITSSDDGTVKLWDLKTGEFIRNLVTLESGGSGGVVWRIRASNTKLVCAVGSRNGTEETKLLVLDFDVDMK
A number is an active result; . = inactive. In the library only some 3.4% were active in any assay of this set; here they are far more common.

SMILES	GPR151 activ	TEAD-YAP inh	MITF inh	FBW7 act
O=C1NCCN1c1cccc(C(=O)N2CCC[C@@H]3CN(Cc4cccs4)CC[C@H]32)c1	.	.	.	.
COC(=O)c1cn(NC(=O)c2ccccn2)c(=O)c2ccccc12	.	62	100	.
O=C(N/N=C/c1cc(Cl)ccc1O)C(=O)Nc1ccccc1OC(F)(F)C(F)F	.	79	.	.
O=C(CC1CCCC1)NCc1nnnn1-c1ccc(F)cc1	.	.	.	.
O=C(CSc1nc2ccccc2[nH]1)Nc1ccc(Cl)c(C(=O)O)c1	.	.	.	.
O=C(CNCCN1CCOCC1)Nc1ccc(N2CCCCCC2)cc1	.	.	.	.
Cc1ccc(-c2cncc(-c3cc(Nc4ncccn4)nc(C)n3)c2)cc1	.	.	.	.
COc1cc(Nc2nccc(Nc3ccc4c(c3)OCO4)n2)cc(OC)c1OC	.	33.5	.	.
CCN(CC)CC(C)C(C)OC(=O)c1ccc(OC2OC(COC(C)=O)C(OC(C)=O)C(OC(C)=O)C2OC(C)=O)c(OC)c1 (stereo not drawn)	.	.	.	.
COc1ccc(CNc2ccc(C(=O)Nc3ccc(C)cc3C)cc2[N+](=O)[O-])cc1	.	56	.	.
Fc1ccc(N2CCN(Cc3cccc(Cl)n3)CC2)cc1	.	.	.	.
CC1=CC2=NC(=O)/C(=C\c3ccc(OCCOc4cccc(C)c4)cc3)C(=N)N2O1	.	.	.	2.2
COc1ccc(-c2nsc3c(=O)n(CCCN4CCCC4=O)cnc23)cc1	.	.	.	.
Cc1nn(-c2ccc(F)cc2)c2sc(C(=O)NCc3ccc(S(N)(=O)=O)cc3)cc12	.	40	.	.
N#Cc1ccc2c(c1)N(Cc1ccc(F)cc1)C(=O)C1CCCN21 (stereo not drawn)	.	.	.	.
Cc1cnn(-c2cc(N/N=C/c3ccc(O)cc3O)ncn2)c1	.	.	.	.
COc1ccc(CNC(=O)N2CCN(Cc3nc(-c4ccco4)cs3)CC2)cc1OC	.	54.0	.	.
CC(=O)N1CCSc2cc(S(=O)(=O)NCCCc3ccccc3)ccc21	.	35	.	.
COc1ccccc1-c1nc2c(C)cccn2c1NCC1CCCO1 (stereo not drawn)	.	.	.	.
CCOC(=O)c1oc2ccccc2c1NC(=O)c1ccccc1OCC	.	53	.	.
CCN(CC)c1ccc2cc(-c3nc4ccccc4n3C)c(=O)oc2c1	.	33	.	.
COc1ccc(OC)c(-n2c(C)cc(/C=C3/C(=N)N4OC(C)=CC4=NC3=O)c2C)c1	.	48	.	.
CCN(Cc1ccccc1)C(=O)Cn1ncc2c(=O)oc3ccccc3c21	.	.	.	.
Nc1nc(NCCCN2CCCC2=O)cc(NCc2ccccc2)n1	.	.	.	.
COc1ccc(C2NC(=O)c3[nH]nc(-c4ccc(C)cc4)c32)c(OC)c1 (stereo not drawn)	.	44	.	.
SMILES	GPR151 activ	TEAD-YAP inh	MITF inh	FBW7 act
Cc1oc2c(c1C(=O)N1CCCC1)C(=O)c1ccccc1C2=O	.	54	.	.
Cc1cc2nnc(SCC(=O)NCc3ccco3)n2c2ccccc12	.	48	.	.
N#CC1=C(N)Oc2cc(N)ccc2C1C1CCCCC1 (stereo not drawn)	.	46.4	.	.
Cc1cc2c(s1)c1cnn(CC(N)=O)c(=O)c1n2C	.	.	.	.
CC(C)C(=O)NCCc1nnc2n1CCN(Cc1cc3ccccc3o1)CC2	.	.	.	.
COc1ccc(C)cc1NC(=O)COC(=O)CSc1nnc(N)s1	.	.	.	.
COc1cccc(/C=N/NC(=O)c2ccccc2O)c1O	.	76.6	.	.
CCOc1ccc(NC(=O)c2cnn3ccccc23)cc1	.	94	.	.
Cc1ccc(S(=O)(=O)NC(=O)Nc2cccc(Cl)c2C)cc1	.	.	.	.
Cc1cccc(NC(c2ccncc2)c2ccc3cccnc3c2O)n1 (stereo not drawn)	.	68	113	.
N#Cc1nc(COc2ccc(Br)cc2)oc1NCc1ccc2c(c1)OCO2	.	.	.	.
O=C(COC(=O)c1ccc(N2C(=O)CCC2=O)cc1)Nc1nc(-c2ccc(Br)cc2)cs1	.	.	.	.
c1ccc2c(c1)Cc1cc3ccccc3nc1-2	.	46.6	.	.
COc1ccc(-c2cn3ccccc3n2)cc1F	.	55	.	.
CC(C)CNC(=O)c1cc(-c2ccc(O)cc2)on1	.	39.4	.	.
CC(=O)N[C@H]1[C@H](Oc2ccc(Cl)cc2Cl)O[C@H](CO)[C@@H](O)[C@@H]1O	.	.	.	.
COc1ccc(NC(=O)c2ccc3c(c2)OCCO3)cc1	.	74.7	.	.
CCn1c(SCc2nc(-c3ccc(Cl)cc3)no2)nnc1-c1ccncc1	.	.	.	.
CCOc1ccccc1OCC(=O)N/N=C/c1ccc(O)cc1	.	57	.	.
